Screening data (PubChem)
DT40 TDP1 CPT = qHTS for Inhibitors of human tyrosyl-DNA phosphodiesterase 1 (TDP1): qHTS in cells in presence of CPT; chicken DT40 Tdp1-/-;hTDP1 cells + 20 nM CPT, ATP luminescence, 48 h; Potency, µM (titrated, usually from 46.2 µM), inactives show at the highest dose activity change, negative = growth inhibition, usual class: inhibitors; hit rate 12% among 420,000; also: % is scaled to controls: 0 for no effect and ±100 for the full control effect; nearly all actives have a fitted effect of over 55% in size
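Cell growth measured by CellTiter-Glo luminescence after a minimum 48 h, 37 C compound exposure with 20 nM CPT in Tdp1-knockout DT40 cells stably expressing hTDP1, seeded 400/well; qHTS titration format.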
TDP1 cell noCPT = qHTS for Inhibitors of human tyrosyl-DNA phosphodiesterase 1 (TDP1): qHTS in cells in absence of CPT | DT40 Tdp1-/- hTDP1 cells, no CPT, ATP luminescence, 48 h | Potency, µM (top dose mostly 46.2 µM), inactives show at the top dose activity change, negative = growth inhibition, usual class: inhibitors | hit rate 15% among 420,000 | AID 686978, 2013; also: % is scaled to controls: 0 for no effect and ±100 for the full control effect; nearly all actives have a fitted effect of over 55% in size
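Cells were dispensed at 400 per well, compounds added by pin tool, plates incubated ≥48 hr at 37 °C, then CellTiter-Glo added for 30 min at room temperature before luminescence reading. Line: DT40 Tdp1-/- complemented with hTDP1; camptothecin omitted.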
TDP1 inh = qHTS Assay for Inhibitors of Tyrosyl-DNA Phosphodiesterase (TDP1); AID 485290, 2010; recombinant TDP1, AlphaScreen DNA substrate cleavage; hit rate 0.28% among 350,000; Potency, µM (titrated, usually from 130 µM), inactives show top-dose activity change, negative = inhibition, hits mostly inhibitors; Tyrosyl-DNA phosphodiesterase 1 (Homo sapiens), Q9NUW8; also: % is scaled to controls: 0 for no effect and ±100 for the full control effect; nearly all actives have a fitted effect of over 40% in size
Target sequence (Q9NUW8 whole entry, looked up): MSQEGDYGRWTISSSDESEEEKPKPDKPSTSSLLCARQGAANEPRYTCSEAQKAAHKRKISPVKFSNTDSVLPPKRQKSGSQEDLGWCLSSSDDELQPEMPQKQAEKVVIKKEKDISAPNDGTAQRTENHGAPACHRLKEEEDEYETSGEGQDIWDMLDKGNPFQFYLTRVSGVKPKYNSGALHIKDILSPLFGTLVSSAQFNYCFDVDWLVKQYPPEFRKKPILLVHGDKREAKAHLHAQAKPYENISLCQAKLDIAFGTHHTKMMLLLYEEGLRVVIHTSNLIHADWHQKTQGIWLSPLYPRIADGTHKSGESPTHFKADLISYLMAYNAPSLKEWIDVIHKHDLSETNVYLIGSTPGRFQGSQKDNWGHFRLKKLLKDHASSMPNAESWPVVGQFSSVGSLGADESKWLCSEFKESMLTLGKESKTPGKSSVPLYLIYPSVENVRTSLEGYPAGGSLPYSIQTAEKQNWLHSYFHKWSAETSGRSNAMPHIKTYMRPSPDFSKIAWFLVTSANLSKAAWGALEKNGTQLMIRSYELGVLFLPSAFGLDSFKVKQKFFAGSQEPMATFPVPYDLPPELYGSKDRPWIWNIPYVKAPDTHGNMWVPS
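Recombinant E. coli-expressed Tdp1 (1 nM) preincubated with compound 15 min at RT, then 5'-biotin/3'-phosphotyrosine-FITC DNA substrate (15 nM) added for 5 min. AlphaScreen beads (10 ug/ml) added, 10 min RT; tyrosine-FITC cleavage read as signal loss.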
ClpP mod = qHTS Assay for Activators of ClpP | hit rate 1.9% among 340,000 | Potency, µM (top dose mostly 57.5 µM), for inactives: at the top dose activity change, negative = active | AID 651965, 2013 | ATP-dependent Clp protease proteolytic subunit (Bacillus subtilis (strain 168)), P80244 | purified B. subtilis ClpP, FRET peptide cleavage, 20 min; active = well fitted falling curve with a large enough effect; inconclusive = small, poorly fitted or top-dose-only effect; inactive = no such curve, though single readings can be large or run the other way; also: the source files actives as falling curves though it sought activators and does not explain the sign; nearly all actives have a fitted effect of over 65% in size
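Buffer: 100 mM Tris/HCl pH8, 100 mM KCl, 0.05% low protease BSA, 2.5% glycerol, 0.01% Tween-20. ClpP 10 microg/mL final; 20 min RT; delta FRET normalized to ADEP and DMSO controls.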
Numbers without * were called inactive; [ ] = remark or other dose. Compounds with a hit are over-represented: about 17% of the library has one in this group of screens. Unless noted, calls follow the shape of the dose curve; as a rule, active = well fitted curve in the direction sought with a large enough effect; inconclusive = small, poorly fitted or top-dose-only effect, or another doubt; inactive = no such curve, though single readings can be large; an effect the other way counts as inactive or inconclusive. Potency is read from the fitted curve at half-maximal effect.

Results for COc1ccc(CN2C(=O)C(CC(C)C)Nc3ncnc(N4CCN(c5ccccc5)CC4)c32)cc1 (stereo not drawn) ?
DT40 TDP1 CPT: 18µM*; TDP1 cell noCPT: inconclusive; TDP1 inh: 3%; ClpP mod: -6%

How did O=C(CSc1nnc(Cc2cccs2)n1Cc1ccco1)Nc1cccc(Cl)c1 do in these assays?
DT40 TDP1 CPT: inconclusive; TDP1 cell noCPT: inconclusive; TDP1 inh: 7%; ClpP mod: 0%

What do the screens show for `CCOC(=O)c1c(C)[nH]c(C)c1C(=O)CSc1nc2ccccc2n1CCC#N`?
DT40 TDP1 CPT: 4%; TDP1 cell noCPT: -30%; TDP1 inh: 3%; ClpP mod: -4%

Results for CCN(CC)S(=O)(=O)c1ccc(C(=O)NCCSc2c(-c3ccc(C)cc3)[nH]c3ccccc23)cc1 ?
DT40 TDP1 CPT: 5.8µM*; TDP1 cell noCPT: 8.2µM*; TDP1 inh: 6%; ClpP mod: -1%

How did CC(=O)N1c2ccc(S(=O)(=O)NCCC(=O)Nc3ccc(Br)c(C)c3)cc2CC1C (stereo not drawn) do in these assays?
DT40 TDP1 CPT: 8.2µM*; TDP1 cell noCPT: 5.2µM*; TDP1 inh: 0%; ClpP mod: 1%

How did Cc1ccc(S(=O)(=O)C(C#N)c2nc3ccccc3nc2N2CCN(C)CC2)cc1 (stereo not drawn) do in these assays?
DT40 TDP1 CPT: 1%; TDP1 cell noCPT: 8%; TDP1 inh: 5%; ClpP mod: -2%

How did COc1ccc(CNC(=O)COC(=O)c2ccccc2C(=O)c2ccccc2)cc1 do in these assays?
DT40 TDP1 CPT: inconclusive; TDP1 cell noCPT: 8.2µM*; TDP1 inh: 1%; ClpP mod: -1%

How did CN(C)c1nc(OCCNC(=O)COc2ccc(Cl)cc2Cl)nc(N(C)C)n1 do in these assays?
DT40 TDP1 CPT: 7.3µM*; TDP1 cell noCPT: 8.2µM*; TDP1 inh: 5%; ClpP mod: 0%

What do the screens show for `CCOC(=O)C1NN=C(C(=O)c2ccc(C)cc2)C1c1ccc(C)cc1` (stereo not drawn)?
DT40 TDP1 CPT: 18µM*; TDP1 cell noCPT: 21µM*; TDP1 inh: 3%; ClpP mod: -6%

How did O=C(NCc1ccc(F)cc1)c1ccc2c(c1)N(Cc1ccc(F)cc1Cl)C(=O)CS2 do in these assays?
DT40 TDP1 CPT: 5%; TDP1 cell noCPT: -24%; TDP1 inh: 0%; ClpP mod: -1%

Results for Cc1ccc(Cl)cc1NC(=O)Cn1nc2c(cc1=O)CC(C)CC2 (stereo not drawn) ?
DT40 TDP1 CPT: -17%; TDP1 cell noCPT: -33%; TDP1 inh: 1%; ClpP mod: 3%

What do the screens show for `Cc1ccccc1C(=O)Nc1c(C(=O)N(CCN(C)C)Cc2ccco2)oc2ccccc12`?
DT40 TDP1 CPT: inconclusive; TDP1 cell noCPT: inconclusive; TDP1 inh: 4%; ClpP mod: -4%

What do the screens show for `CCOc1ccc(NC(=S)NC(=O)/C=C/c2ccc(C)cc2)c([N+](=O)[O-])c1`?
DT40 TDP1 CPT: 15µM*; TDP1 cell noCPT: 13µM*; TDP1 inh: 4%; ClpP mod: -2%

How did CCn1c(NCc2ccco2)nc2ccccc21 do in these assays?
DT40 TDP1 CPT: 4%; TDP1 cell noCPT: 2%; TDP1 inh: 0%; ClpP mod: 1%

Results for CCOC(=O)c1cc2c(=O)c3ccccc3oc2nc1C ?
DT40 TDP1 CPT: -3%; TDP1 cell noCPT: -23%; ClpP mod: -5%

Results for Cc1ccc([C@H]2C[C@H](n3cc(-c4ccc(F)cc4)nn3)[C@@H](O)CN2C(=O)c2cccs2)cc1 ?
DT40 TDP1 CPT: 5%; TDP1 cell noCPT: inconclusive; ClpP mod: 1%

Results for COCCN1Cc2cc3cc(C)ccc3nc2SC1=Nc1ccc(OC)cc1 ?
DT40 TDP1 CPT: inconclusive; TDP1 cell noCPT: inconclusive; TDP1 inh: -1%

What do the screens show for `CCCCn1c(SCc2nnc(-c3ccccc3)o2)nc2c1c(=O)n(C)c(=O)n2C`?
DT40 TDP1 CPT: 15µM*; TDP1 cell noCPT: 10µM*; TDP1 inh: 8%; ClpP mod: -8%

What do the screens show for `CCOc1ccc(-c2ccc(NS(=O)(=O)c3ccc(C)cc3)cc2)nn1`?
DT40 TDP1 CPT: 16µM*; TDP1 cell noCPT: inconclusive; TDP1 inh: 3%; ClpP mod: 2%

Results for CSc1nsc2nc(=O)c(/C=C3\C(C)=Nc4ccc(C)cc43)c(N)n12 ?
DT40 TDP1 CPT: 16µM*; TDP1 cell noCPT: inconclusive; TDP1 inh: 6%; ClpP mod: 0%

Results for CCC(C)c1ccccc1OCCCNC1CCCC1 (stereo not drawn) ?
DT40 TDP1 CPT: inconclusive; TDP1 cell noCPT: 18µM*; ClpP mod: 0%

Results for COc1cccc(C(=O)Oc2ccc3ccc(O)cc3c2)c1 ?
DT40 TDP1 CPT: -2%; TDP1 cell noCPT: 11%; ClpP mod: 3%

What do the screens show for `COc1ccc(C2Nc3ccccc3C(=O)N2Cc2cccnc2)cc1COc1ccc(NC(C)=O)cc1` (stereo not drawn)?
TDP1 inh: 6%

What do the screens show for `NC(=O)C1=CC2C3C=CC2(O)C(=O)OC3O1` (stereo not drawn)?
DT40 TDP1 CPT: 5.2µM*; TDP1 cell noCPT: 5.8µM*; ClpP mod: -1%

Results for Cc1ccc([C@H]2N[C@]3(CCCN(Cc4ccc(Br)cc4)C3=O)[C@H]3C(=O)N(C)C(=O)[C@@H]23)cc1 ?
DT40 TDP1 CPT: 3%; TDP1 cell noCPT: 13µM*; ClpP mod: -3%

What do the screens show for `O=C(C1=C(O)C(=O)N(CC2CCCO2)C1c1ccccc1)c1ccco1` (stereo not drawn)?
DT40 TDP1 CPT: 1%; TDP1 cell noCPT: -15%

How did Cc1cc(C)c(C)c(S(=O)(=O)N2CCC(C(=O)NCc3cccs3)CC2)c1C do in these assays?
DT40 TDP1 CPT: -26%; TDP1 cell noCPT: inconclusive; ClpP mod: -1%

What do the screens show for `O=C(O)CCC(=O)Nc1ccc(-c2nc3ccc(C(=O)c4ccccc4)cc3[nH]2)cc1`?
DT40 TDP1 CPT: 1%; TDP1 cell noCPT: 4%; ClpP mod: 0%

What do the screens show for `CCOc1ccccc1C1C(C(=O)Nc2ccccc2)=C(C)Nc2c(C(=O)Nc3ccc(F)cc3)cnn21` (stereo not drawn)?
DT40 TDP1 CPT: inconclusive; TDP1 cell noCPT: inconclusive; TDP1 inh: 6%; ClpP mod: inconclusive

Results for Cc1ncsc1CCOC(=O)C1C2CC3CC(C2)CC1C3 (stereo not drawn) ?
DT40 TDP1 CPT: inconclusive; TDP1 cell noCPT: 23µM*; TDP1 inh: -1%

How did CCCn1c(=O)n(C)c(=O)c2c(SCc3cc(C(C)=O)ccc3OCC)nc(C3CC3)nc21 do in these assays?
DT40 TDP1 CPT: 21µM*; TDP1 cell noCPT: 26µM*; ClpP mod: -1%

What do the screens show for `Cc1noc(C)c1COC(=O)c1ccccc1Sc1ccccc1C#N`?
DT40 TDP1 CPT: 26µM*; TDP1 cell noCPT: inconclusive; TDP1 inh: 1%; ClpP mod: -2%
